Measured values published in PubChem BioAssay (NCI).
This is part of a sample that, as a whole, favours compounds with a hit. Of some 83,000 tested, about 20% had one in any assay.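 Treatment: one concentration, 48 hours, 96-well format. Scoring: percent growth, with anything below 10 considered active.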 Calls of active or inactive are those of the source.

Tests used:
Assay in all cases: NCI-60 one-dose screen, 48 h (100 = growth as untreated, 0 = no growth, -100 = all killed)
Settings in all cases: 10 µM unless noted
NCI-H23 lung = tested on: NCI-H23 lung
NCI-H226 lung = tested on: NCI-H226 lung
NCI-H322M lung = tested on: NCI-H322M lung
HOP-62 NSCLC = tested on: HOP-62 NSCLC
NCI-H460 lung = tested on: NCI-H460 lung
HOP-92 NSCLC = tested on: HOP-92 NSCLC
NCI-H522 lung = tested on: NCI-H522 lung
A549/ATCC NSCLC = tested on: A549/ATCC NSCLC
786-0 renal = tested on: 786-0 renal
COLO 205 colon = tested on: COLO 205 colon

Measured: growth

COc1ccc(C(=O)CSc2nnc(-c3cc(-c4ccccc4)nc4ccccc34)o2)cc1
inactive: NCI-H23 lung 109% | NCI-H226 lung 106% | NCI-H322M lung 99.7% | HOP-62 NSCLC 97.5% | NCI-H460 lung 106% | HOP-92 NSCLC 113% | NCI-H522 lung 102% | A549/ATCC NSCLC 98% | 786-0 renal 106% | COLO 205 colon 122%

COc1cc(-c2nc(SCCC(C)C)nc(Nc3ccc(S(N)(=O)=O)cc3)c2C#N)cc(OC)c1OC
active: HOP-92 NSCLC 2.39%
inactive: NCI-H23 lung 51.2% | NCI-H226 lung 44% | NCI-H322M lung 72.7% | HOP-62 NSCLC 33.5% | NCI-H460 lung 19.7% | NCI-H522 lung 45% | A549/ATCC NSCLC 26.4% | 786-0 renal 31.4% | COLO 205 colon 29.8%

CCOC(=O)/C(C#N)=C(\C)CCc1ccccc1
inactive: NCI-H23 lung 91.8% | NCI-H226 lung 102% | NCI-H322M lung 102% | HOP-62 NSCLC 84.8% | NCI-H460 lung 105% | HOP-92 NSCLC 81.5% | NCI-H522 lung 86.1% | A549/ATCC NSCLC 90.3% | 786-0 renal 90.1% | COLO 205 colon 132%

CCCCCCCCN(CCCCCCCC)CC(O)c1ccc(Cl)c(C)c1Cl (stereo not given)
inactive: NCI-H23 lung 65% | NCI-H226 lung 94.4% | NCI-H322M lung 81.8% | HOP-62 NSCLC 89.3% | NCI-H460 lung 72.8% | HOP-92 NSCLC 71.2% | NCI-H522 lung 65.6% | A549/ATCC NSCLC 78% | 786-0 renal 91.7% | COLO 205 colon 60.5%

COc1cc(NN=C(c2ccc(O)cc2)c2ccc(O)cc2)c([N+](=O)[O-])cc1[N+](=O)[O-]
active: NCI-H23 lung 5.6% | HOP-62 NSCLC -1.66% | NCI-H460 lung 1.73% | NCI-H522 lung -49.9% | A549/ATCC NSCLC -5.34% | 786-0 renal -29.5%
inactive: NCI-H226 lung 110% | NCI-H322M lung 94.3% | HOP-92 NSCLC 70.2% | COLO 205 colon 12.7%

O=C(NCCCNC(=O)OCc1ccc2cccc(O)c2n1)OCc1ccc2cccc(O)c2n1
inactive: NCI-H23 lung 70% | NCI-H226 lung 71.1% | NCI-H322M lung 59.4% | HOP-62 NSCLC 32.1% | NCI-H460 lung 26.1% | HOP-92 NSCLC 33.9% | NCI-H522 lung 18.4% | A549/ATCC NSCLC 47.5% | 786-0 renal 60.1% | COLO 205 colon 29.6%

Nc1ccc(Cl)c([N+](=O)[O-])c1
inactive: NCI-H23 lung 111% | NCI-H226 lung 101% | NCI-H322M lung 106% | HOP-62 NSCLC 101% | NCI-H460 lung 104% | HOP-92 NSCLC 94% | NCI-H522 lung 87.5% | A549/ATCC NSCLC 97.7% | 786-0 renal 107% | COLO 205 colon 107%

N#C/C(C(=O)c1ccccc1)=C1/C(=O)Nc2ccccc21
inactive: NCI-H23 lung 102% | NCI-H226 lung 104% | NCI-H322M lung 100% | HOP-62 NSCLC 86.3% | NCI-H460 lung 106% | HOP-92 NSCLC 105% | NCI-H522 lung 97.6% | A549/ATCC NSCLC 106% | COLO 205 colon 105%
active: 786-0 renal 6.59%

COc1cc(C(=O)/C=C/c2c(-c3ccc(F)cc3)nc3sccn23)cc(OC)c1OC
active: NCI-H460 lung -1.39% | HOP-92 NSCLC -14.9% | NCI-H522 lung -18.2%
inactive: NCI-H23 lung 56.5% | NCI-H226 lung 76.1% | NCI-H322M lung 29.9% | HOP-62 NSCLC 61.3% | A549/ATCC NSCLC 41.1% | 786-0 renal 61.5% | COLO 205 colon 12.3%

Cc1ccc(NC(=O)N[C@@H](Cc2cc(F)cc(F)c2)C(=O)N[C@@H]2C(=O)N3CCC[C@H]3C(=O)N3CCCC[C@H]3C(=O)N[C@@H](C)C(=O)N3C[C@H](C)C[C@H]3C(=O)O[C@H]2C)cc1
active: COLO 205 colon 7.51%
inactive: NCI-H23 lung 33.5% | NCI-H226 lung 28.5% | NCI-H322M lung 62.8% | HOP-62 NSCLC 30.1% | NCI-H460 lung 25.6% | HOP-92 NSCLC 29.8% | NCI-H522 lung 31.8% | A549/ATCC NSCLC 23.1% | 786-0 renal 28.2%

O=C(N/N=C1\c2ccccc2-c2cccc(C(=O)O)c21)c1ccc(O)cc1
inactive: NCI-H23 lung 98.2% | NCI-H226 lung 89.6% | NCI-H322M lung 86.4% | HOP-62 NSCLC 93.8% | NCI-H460 lung 96.6% | HOP-92 NSCLC 78.6% | NCI-H522 lung 86.5% | A549/ATCC NSCLC 95.8% | 786-0 renal 97.5% | COLO 205 colon 107%

CCCCOC(=O)c1c(C)[nH]c(/C=C2\N=C(c3ccc[nH]3)C=C2OC)c1C
active: NCI-H23 lung -11.3% | NCI-H226 lung -0.091% | NCI-H322M lung -10.5% | HOP-62 NSCLC 2.13% | NCI-H460 lung 6.62% | HOP-92 NSCLC -17% | NCI-H522 lung -41.3% | A549/ATCC NSCLC -9.07% | 786-0 renal -32.6% | COLO 205 colon -29.2%

Cc1cccc(C[C@H](NC(=O)Nc2ccc(Cl)cc2F)C(=O)N[C@@H]2C(=O)N3C[C@H](O)C[C@H]3C(=O)N3CCCC[C@H]3C(=O)N[C@@H](C)C(=O)N3C[C@H](C)C[C@H]3C(=O)O[C@H]2C)c1
inactive: NCI-H23 lung 25.7% | NCI-H226 lung 20.9% | NCI-H322M lung 34% | HOP-62 NSCLC 24% | NCI-H522 lung 14.7% | A549/ATCC NSCLC 17.9% | 786-0 renal 11%
active: NCI-H460 lung 2.42% | HOP-92 NSCLC -7.02% | COLO 205 colon -30.9%
